Screening data deposited in PubChem BioAssay by Johns Hopkins Ion Channel Center.
KCNQ2 inh – inhibitors of rat KCNQ2 potassium channel. O88943. CHO-K1 KCNQ2, FluxOR thallium flux, 20 min; active compounds read low. B-score at 10 µM. hit rate 1.1% among 310,000. AID 2156;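 active = fluorescence ratio B-score at most minus 3 library SDs, with starting brightness B-score within 2 library SDs, cut at about -5.5 in these data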
Target sequence (O88943 whole entry, looked up): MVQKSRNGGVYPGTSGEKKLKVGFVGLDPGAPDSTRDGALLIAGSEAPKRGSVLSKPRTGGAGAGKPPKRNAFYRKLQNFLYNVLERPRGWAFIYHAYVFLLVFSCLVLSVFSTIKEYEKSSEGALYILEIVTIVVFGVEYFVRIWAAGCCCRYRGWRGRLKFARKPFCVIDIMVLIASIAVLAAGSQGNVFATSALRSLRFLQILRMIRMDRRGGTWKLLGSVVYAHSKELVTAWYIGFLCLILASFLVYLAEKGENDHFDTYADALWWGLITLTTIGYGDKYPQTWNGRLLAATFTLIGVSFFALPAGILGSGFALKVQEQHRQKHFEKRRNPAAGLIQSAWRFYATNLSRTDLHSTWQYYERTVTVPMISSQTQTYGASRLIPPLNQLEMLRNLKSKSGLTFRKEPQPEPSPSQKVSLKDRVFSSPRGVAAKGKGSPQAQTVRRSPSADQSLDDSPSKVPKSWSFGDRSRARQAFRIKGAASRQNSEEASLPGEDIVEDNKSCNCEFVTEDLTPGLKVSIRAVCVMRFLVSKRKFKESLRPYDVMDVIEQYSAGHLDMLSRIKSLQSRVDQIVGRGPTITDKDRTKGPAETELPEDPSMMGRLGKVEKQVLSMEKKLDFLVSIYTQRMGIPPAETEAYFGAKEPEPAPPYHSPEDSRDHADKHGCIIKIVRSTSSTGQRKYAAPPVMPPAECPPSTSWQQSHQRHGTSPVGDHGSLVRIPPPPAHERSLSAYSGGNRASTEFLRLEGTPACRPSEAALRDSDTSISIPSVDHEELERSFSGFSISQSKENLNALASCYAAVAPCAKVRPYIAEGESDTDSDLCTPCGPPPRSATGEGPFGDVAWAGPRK
KCNQ2 pot – potentiators of rat KCNQ2 potassium channel. O88943. CHO-K1 KCNQ2, FluxOR thallium flux fluorescence; active compounds read high. B-score at 10 µM. hit rate 0.54% among 310,000. AID 2239;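 active = fluorescence ratio B-score at least 3 SD of library B-scores, with initial fluorescence B-score within 3 of them, cut at about 5.3 in these data; same plate scores as AID 2156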;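 also: B-score of peak minus minimum over baseline fluorescence ratio after K+ and Tl+ stimulus; positive B-score means potentiation of KCNQ2 with more thallium influx and brighter signal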
KCNQ2 block conf – rat KCNQ2 channel inhibition, confirmatory screen; KCNQ2-expressing cells, thallium flux; active compounds read low; hit rate 57% among 1,000; shares compounds with KCNQ2 inh; activity change, negative = inhibition, % at 10 µM;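 also: 0% = vehicle wells and values are ratio percent relative to vehicle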
KCNQ1 spec – human KCNQ1 activity in KCNQ2 inhibitor specificity screen | shares compounds with KCNQ2 inh | KCNQ1-expressing cells, FluxOR thallium flux fluorescence; active compounds read low | activity change, negative = inhibition, % at 10 µM | hit rate 15% among 1,000;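 active = activity change at least 3 SD of negative controls below their mean in both duplicate wells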;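 also: CHO cells stably transfected with KCNQ1 and depolarized by potassium stimulus; peak minus minimum fluorescence over baseline after thallium addition; 0% = vehicle negative control and -100% = blank without thallium stimulus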
CHO Tl ctr – activity in parental CHO cells lacking KCNQ2 | AID 493029 | hit rate 14% among 1,000 | thallium flux counter-screen; active compounds read low | shares compounds with KCNQ2 inh | activity change, % at 10 µM;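 also: 0% = vehicle negative controls with stimulus buffer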
KCNQ2 inh confirm – confirmation of rat KCNQ2 potassium channel inhibitors; shares compounds with KCNQ2 inh; KCNQ2-expressing cells, automated patch clamp current; calls only at 10 µM; hit rate 49% among 550
An asterisk follows results filed as active; i = inactive; / = no result given; + = active, no number. An excerpt weighted towards active compounds, which were near 1.6% of everything screened. Unless noted, no rule for the calls is given here.

SMILES	KCNQ2 inh	KCNQ2 pot	KCNQ2 block conf	KCNQ1 spec	CHO Tl ctr	others
CC1CN(S(=O)(=O)c2cccc(C(=O)Nc3ccccc3N3CCCCC3)c2)CC(C)O1 (centres undefined)	-9.5*	-9.5	-29%*	i	i	KCNQ2 inh confirm=i
O=C(c1ccc(Cl)c(S(=O)(=O)N2CCOCC2)c1)N(c1ccccn1)C1CCCCC1	i	0.17	/	/	/
COc1ccccc1OCCCCCc1c(C)n[nH]c1C	i	/	/	/	/
CCOc1cc(CNCCc2ccc(S(N)(=O)=O)cc2)cc(Cl)c1OCc1ccccc1	-9.4*	-9.4	-30%*	i	i	KCNQ2 inh confirm=i
O=c1c2ccccc2[nH]c(=S)n1CCc1ccccc1	i	7.2*	/	/	/
Cc1ccc(CN=c2c([N+](=O)[O-])nn(-c3cccc(Cl)c3)n2O)cc1	i	/	/	/	/
CCOC(=O)C(NC(=O)c1ccccc1Cl)(Nc1ccc(C(F)(F)F)cc1)C(F)(F)F (centres undefined)	i	/	/	/	/
O=C(Nc1ccccc1C(=O)Nc1ccncc1)c1cccc([N+](=O)[O-])c1	i	1.6	/	/	/
O=C(Nc1ccc(F)cc1)c1cnc(-c2ccccc2)nc1-c1ccccc1	i	/	/	/	/
CSc1ncccc1C(=O)OCC(=O)N(CC(C)C)c1c(N)n(Cc2ccccc2)c(=O)[nH]c1=O	i	/	/	/	/
CCc1ccc(C(=O)CN2C(=O)NC(C)(CCc3ccccc3)C2=O)cc1 (centres undefined)	i	/	/	/	/
O=C(NNC(=O)c1ccccc1Cl)c1ccccc1Cl	i	0.96	/	/	/
O=C(NC(=S)Nc1cc(S(=O)(=O)N2CCOCC2)ccc1N1CCOCC1)c1ccco1	i	/	/	/	/
COCCNC(C(=O)Nc1cc(Cl)cc(Cl)c1)c1ccccc1 (centres undefined)	-8.1*	-8.1	-30%*	i	i	KCNQ2 inh confirm=+
O=[N+]([O-])c1cccc(OCCN2CCC(Cc3ccccc3)CC2)c1	-8.2*	-8.2	i	i	i
O=C(Nc1ccccc1N1CCOCC1)c1cc(-c2ccncc2)nc2ccccc12	-7.2*	-7.2	-50%*	-45%*	-38%*	KCNQ2 inh confirm=+
CCOC(=O)CSc1nc2ccccc2c(=O)n1CC	i	0.49	/	/	/
CCCC(=O)Nc1ccc(C#Cc2ccccc2)cc1	i	/	/	/	/
COc1ccc(N(C(=O)CNC(=O)c2cccs2)C(C(=O)NCC2CCCO2)c2ccccc2)c(OC)c1 (centres undefined)	i	1.1	/	/	/
CCN(CC)S(=O)(=O)c1ccc(N2CCOCC2)c(NC(=O)c2ccccc2)c1	i	/	/	/	/
C=CCc1ccccc1OCC(O)CN1C(=O)c2ccccc2C1=O (centres undefined)	-12*	-12	i	i	i
CCOC(=O)/C(=N\Nc1cc(C(F)(F)F)ccc1Cl)N(CC)CC	-8.9*	-8.9	i	i	i
Cc1cc(/C=N\NC(=O)CC(=O)NC2CCCCC2)c(C)n1-c1cccc(Cl)c1Cl	i	4.7	/	/	/
c1ccc(C2=Nc3c(ccc4ccccc34)C(c3ccncc3)=NN2)cc1	-12*	-12	-29%*	i	i	KCNQ2 inh confirm=+
O=C(Nc1ccccn1)C1CCN(c2ncnc3c2nc2n3CCCCC2)CC1	i	0.24	/	/	/
SMILES	KCNQ2 inh	KCNQ2 pot	KCNQ2 block conf	KCNQ1 spec	CHO Tl ctr	others
O=C(N[C@@H](Cc1c[nH]c2ccccc12)C(=O)O)c1ccc(Cl)cc1	i	1	/	/	/
Cc1ccccc1OCc1nc2ccccc2c(=O)n1/N=C/c1ccco1	-8.9*	-8.9	-33%*	i	i	KCNQ2 inh confirm=+
COc1ccc(NC(=O)Nc2c(C)n(C)n(-c3ccccc3)c2=O)c(OC)c1	i	/	/	/	/
Cn1c2ccccc2c2c(C(=O)NCc3ccco3)cn(C3CCCCC3)c(=O)c21	-9.8*	-9.8	-26%*	i	i	KCNQ2 inh confirm=+
CC(C)c1ccc(/C=C(\c2nc3ccccc3[nH]2)S(=O)(=O)c2ccccc2)cc1	i	/	/	/	/
CCOC(=O)N1CCN(C(=O)c2cn(CC(C)C)c(=O)c3c2c2ccccc2n3C)CC1	i	/	/	/	/
O=C(CSc1nc2ccccc2o1)Nc1ccc(N2CCOCC2)cc1	i	/	/	/	/
COc1cccc(/C=C(/C(=O)OCC(=O)NC2CCCCCCC2)c2ccccc2)c1	-8.5*	-8.5	-16%*	i	i	KCNQ2 inh confirm=i
CC(C)(C)OC(=O)N1CCC[C@H]1C(=O)N/N=C/c1ccc2ncccc2c1	i	/	/	/	/
COC(=O)CN1C(=O)COc2ccc(S(=O)(=O)N3CCCCCC3)cc21	i	/	/	/	/
CCc1c(C)nn(C(=O)/C(C#N)=C\N(C)C)c1C	i	0.74	/	/	/
Cc1ccc(NC(=O)c2cccnc2C(=O)O)nc1	i	1.4	/	/	/
COC(=O)c1c(NC(=O)CN2CCCc3ccccc32)sc(C)c1C	-7.7*	-7.7	-38%*	-33%*	-33%*	KCNQ2 inh confirm=i
Cc1ccc(C)c(N2CCN(C(=O)C(Cc3ccccc3)n3cccc3)CC2)c1 (centres undefined)	-7*	-7	-24%*	i	i	KCNQ2 inh confirm=i
COc1cc(CC(=O)OCC(=O)N2CCCCC2)cc(OC)c1OC	i	/	/	/	/
Cc1ccc(S(=O)(=O)/N=C(/NC(=S)Nc2ccccc2)c2ccccc2)cc1	i	/	/	/	/
CN(Cc1ccc(F)cc1)C(=O)C(c1ccccc1)c1ccccc1	i	/	/	/	/
COc1ccc(/C(C)=N/NC(=S)NCCc2ccccc2)c(O)c1	i	0.12	/	/	/
Cc1ccc(-c2cc(C(=O)Nc3cccnc3)c3ccccc3n2)o1	-8.1*	-8.1	i	i	i
O=C(c1ccccn1)N(Cc1ccco1)C1(C(=O)NC2CCCC2)CCCCC1	i	/	/	/	/
Nc1nc(-c2ccccc2)c(-c2ccccc2)o1	i	/	/	/	/
CSc1nc2cc(C)nn2c(-c2ccccc2)c1C#N	i	0.28	/	/	/
COc1ccc(C(CCNCc2ccc(N(C)C)cc2)c2ccccc2OC)cc1 (centres undefined)	i	/	/	/	/
CCC1=Nc2cc(C(=O)N3CCCCC3)ccc2Sc2ccc(C)cc21	-5.9*	-5.9	/	/	/
CCOC(=O)N1CCN(C(=O)c2ccc(CS(=O)(=O)c3ccccc3OC)o2)CC1	i	0.24	/	/	/
COc1ccc(C(C)(C)C)cc1NC(=O)Cn1cnnn1	i	1.1	/	/	/
CCCC[C@@H]1C[C@H]1[C@@H](NC(=O)c1cccs1)c1ccc(C(F)(F)F)cc1	-8.7*	-8.7	-18%*	i	i	KCNQ2 inh confirm=i
O=C(NC1CC1)c1nc(Cn2cc([N+](=O)[O-])cn2)no1	i	2	/	/	/
O=P(c1ccccc1)(c1ccccc1)C(O)c1ccc(Br)cc1 (centres undefined)	i	/	/	/	/
CC(Sc1nccn1C)C(=O)Nc1ccc(Cl)cn1 (centres undefined)	i	/	/	/	/
